In PubChem BioAssay (NCI) one finds growth data, which are given here for six compounds.

Where “and” joins values, the source holds several entries; their conditions need not be identical. Equal entries are not always repeated. The panel holds about 83,000 compounds, 20% with a hit somewhere; the sample as a whole holds those more often.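 Plates (96-well) were seeded with cells, treated with compound at one concentration, and incubated for 48 hours before percent growth was determined.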 Calls of active or inactive are those of the source. Rule for the calls: active = growth percent below 10; inactive = the rest.

Among the test systems are NCI-H23 lung; NCI-H226 lung; NCI-H322M lung; HOP-62 NSCLC; NCI-H460 lung; HOP-92 NSCLC; NCI-H522 lung; A549/ATCC NSCLC; 786-0 renal; COLO 205 colon; DU-145 prostate; K-562 leukemia; MALME-3M melanoma; MDA-MB-231 breast; RXF 393 renal; SF-268 CNS; SF-295 CNS; SF-539 CNS; UACC-257 melanoma; M14 melanoma.
Holding throughout (assay): NCI-60 one-dose screen, 48 h (100 = growth as untreated, 0 = no growth, -100 = all killed)
What all share (conditions): 10 µM unless noted

`FC(F)(F)Sc1ccc(/C=C/c2cc(/C=C/c3ccc(SC(F)(F)F)cc3)n(-c3ccccc3)n2)cc1`: the growth was 103% (inactive) in the test with NCI-H23 lung; 89.5% (inactive) in the test with NCI-H226 lung; 93.7% (inactive) in the test on NCI-H322M lung; 90.8% (inactive) with HOP-62 NSCLC; 99.8% (inactive) in the test with NCI-H460 lung; 87.3% (inactive) in the test with HOP-92 NSCLC. Further, the growth with NCI-H522 lung is 89.4% (inactive); with A549/ATCC NSCLC, 89.5% (inactive); with 786-0 renal, 91.8% (inactive); in the test with COLO 205 colon, 92.8% (inactive); in the test with DU-145 prostate, 108% (inactive); in the test on K-562 leukemia it was 91% (inactive). The growth with MALME-3M melanoma is 98.8% (inactive); in the test with MDA-MB-231 breast, 89.5% (inactive); with RXF 393 renal, 113% (inactive); with SF-268 CNS, 91% (inactive); with SF-295 CNS, 96.6% (inactive); in the test with SF-539 CNS it was 98.1% (inactive). Further, the growth in the test on UACC-257 melanoma is 86.4% (inactive); in the test on M14 melanoma, 95.2% (inactive).
On to `CC[C@H](C)[C@H](NC(=O)[C@H](CCCCN)NC(=O)[C@H](CCCCN)NC(=O)[C@@H](NC(=O)[C@@H](NC(=O)[C@@H](N)Cc1cnc[nH]1)[C@@H](C)CC)[C@@H](C)CC)C(=O)N[C@@H](CCCNC(=N)N)C(=O)N[C@H](C(=O)N[C@@H](Cc1c[nH]c2ccccc12)C(=O)N[C@@H](Cc1ccc(O)cc1)C(=O)N[C@@H](CCCNC(=N)N)C(=O)N[C@@H](CCCCN)C(=O)N[C@@H](C)C(=O)N[C@@H](Cc1c[nH]c2ccccc12)C(=O)N[C@@H](Cc1cnc[nH]1)C(=O)N[C@H](C(=O)N[C@@H](CC(C)C)C(=O)NCC(=O)N[C@@H](CCCCN)C(=O)N[C@H](C(N)=O)C(C)C)C(C)C)[C@@H](C)O`, for which the growth in the test on NCI-H23 lung was 17.2% (inactive); with NCI-H226 lung it was 29.8% (inactive); in the test on NCI-H322M lung it was 25.1% (inactive); with HOP-62 NSCLC it was 35.9% (inactive); in the test with NCI-H460 lung, 7.38% (active); in the test on HOP-92 NSCLC, 56.7% (inactive). The growth in the test on NCI-H522 lung was 45.9% (inactive); in the test on A549/ATCC NSCLC, 39.2% (inactive); with 786-0 renal, -28.3% (active); with COLO 205 colon it was -54.8% (active); in the test on DU-145 prostate, 30.7% (inactive); with K-562 leukemia, 67.9% (inactive). Moreover, the growth with MALME-3M melanoma was 4.7% (active); in the test on MDA-MB-231 breast it was 10.9% (inactive); in the test with RXF 393 renal, 23.4% (inactive); in the test on SF-268 CNS it was -12.7% (active); with SF-295 CNS, 24.5% (inactive); with SF-539 CNS, -12.2% (active). Also, the growth with UACC-257 melanoma is 67.8% (inactive); in the test on M14 melanoma it was -12% (active).
For `COc1ccc(-c2[nH]c3ccccc3c2-c2ccc(OC)cc2)cc1`, the growth is 53% (inactive) in the test with NCI-H23 lung; 112% (inactive) in the test on NCI-H226 lung; 84.2% (inactive) in the test with NCI-H322M lung; 51.9% (inactive) with HOP-62 NSCLC; 43.2% (inactive) with NCI-H460 lung; 42.6% (inactive) with HOP-92 NSCLC. Also, the growth in the test on NCI-H522 lung was 55.6% (inactive); in the test with A549/ATCC NSCLC, 75.7% (inactive); in the test with 786-0 renal it was 51.7% (inactive); with COLO 205 colon it was 75.3% (inactive); with DU-145 prostate, -30.6% (active); in the test on K-562 leukemia it was 3.69% (active). Further, the growth was 73.3% (inactive) with MALME-3M melanoma; 52.6% (inactive) with MDA-MB-231 breast; 51.9% (inactive) in the test with RXF 393 renal; 61.4% (inactive) in the test with SF-268 CNS; 50.2% (inactive) with SF-295 CNS; 45.3% (inactive) with SF-539 CNS. Moreover, the values for the growth in the test on UACC-257 melanoma and in the test with M14 melanoma were 72% (inactive) and 34.9% (inactive), respectively.
For `CCN(CC)CCOc1ccccc1C`, the growth was 111% (inactive) in the test on NCI-H23 lung; 116% (inactive) with NCI-H226 lung; 115% (inactive) in the test on NCI-H322M lung; 93.8% (inactive) with HOP-62 NSCLC; 109% (inactive) with NCI-H460 lung; 94.6% (inactive) in the test with HOP-92 NSCLC. Further, the growth in the test with NCI-H522 lung is 92.6% (inactive); in the test with A549/ATCC NSCLC it was 98.6% (inactive); in the test with 786-0 renal, 98.8% (inactive); with COLO 205 colon, 111% (inactive); in the test on DU-145 prostate, 113% (inactive); in the test on K-562 leukemia, 97.5% (inactive). Besides, the growth with MALME-3M melanoma was 105% (inactive); in the test with MDA-MB-231 breast, 103% (inactive); with RXF 393 renal, 160% (inactive); in the test with SF-268 CNS, 120% (inactive); in the test on SF-295 CNS, 101% (inactive); in the test on SF-539 CNS, 93.7% (inactive). Besides, the figures for the growth with UACC-257 melanoma and with M14 melanoma were 106% (inactive) and 98.8% (inactive), respectively.
As for `COc1ccc(-c2cc(-c3cccc(Cl)c3)c(C#N)c(=O)[nH]2)c(OC)c1`, the growth is 92.2% (inactive) in the test with NCI-H23 lung; 101% (inactive) in the test on NCI-H226 lung; 96% (inactive) in the test on NCI-H322M lung; 99.2% (inactive) in the test with HOP-62 NSCLC; 98.7% (inactive) in the test on NCI-H460 lung; 68% (inactive) in the test on HOP-92 NSCLC. The growth in the test with NCI-H522 lung was 90.6% (inactive); in the test on A549/ATCC NSCLC, 96.4% (inactive); in the test on 786-0 renal, 89.7% (inactive); with COLO 205 colon, 121% (inactive); in the test with DU-145 prostate, 97.3% (inactive); in the test with K-562 leukemia, 98.2% (inactive). Also, the growth is 93.7% (inactive) with MALME-3M melanoma; 102% (inactive) in the test with MDA-MB-231 breast; 90.8% (inactive) with RXF 393 renal; 90% (inactive) in the test with SF-268 CNS; 98.2% (inactive) with SF-295 CNS; 92.6% (inactive) in the test on SF-539 CNS. The growth in the test on UACC-257 melanoma was 102% (inactive); with M14 melanoma, 98.2% (inactive).
Take `Cc1nc(Nc2ncc(C(=O)Nc3c(C)cccc3Cl)s2)cc(N2CCN(CCO)CC2)n1`: the growth was 46.6% (inactive) and 32.6% (inactive) in the test with NCI-H23 lung; 31.9% (inactive) and 45.6% (inactive) in the test with NCI-H226 lung; 0.803% (active) in the test on NCI-H322M lung; 12% (inactive) with HOP-62 NSCLC; 74.3% (inactive) and 42.7% (inactive) in the test with NCI-H460 lung; -21.5% (active) and -11.5% (active) with HOP-92 NSCLC. The growth with NCI-H522 lung is -1.57% (active); in the test on A549/ATCC NSCLC, 25.1% (inactive) and 6.75% (active); in the test on 786-0 renal it was 22.2% (inactive) and 9.13% (active); in the test with COLO 205 colon, -1.08% (active) and -9.83% (active); in the test with DU-145 prostate, 10.2% (inactive) and 12.5% (inactive); in the test on K-562 leukemia, 7.66% (active). Also, the growth with MALME-3M melanoma is 51.4% (inactive) and 31.2% (inactive); in the test on MDA-MB-231 breast, 11.2% (inactive) and 8.95% (active); with RXF 393 renal, -18.9% (active) and -46.2% (active); with SF-268 CNS, 28.4% (inactive) and 30.3% (inactive); in the test on SF-295 CNS, 57.4% (inactive) and 37.3% (inactive); in the test on SF-539 CNS, 18.8% (inactive) and -9.03% (active). The growth in the test on UACC-257 melanoma is 79.1% (inactive) and 48.4% (inactive); with M14 melanoma it was 42.4% (inactive) and 17.5% (inactive).
